Pol beta inh: inhibitors of human DNA polymerase beta; P06746; 1.3% of 340,000 active; Potency, µM (series often up to 114 µM), for the others: at the top dose activity change, negative = inhibition, most hits filed as inhibitors; Pol beta primer extension/strand displacement, fluorescence kinetic; also: % is scaled to controls: 0 for no effect and ±100 for the full control effect
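Pol beta (10 nM) was preincubated with compound for 15 min at room temperature. The reaction was then started with 50 nM substrate and read immediately and after a further 10 min at room temperature.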
POLI inh: inhibitors of human DNA polymerase iota. Q9UNA4. 1% of 390,000 active. AID 588590. Pol iota fluorescent replication assay, 10 min. Potency, µM (series often up to 115 µM), for inactives: at the top dose activity, negative = inhibition, hits mostly inhibitors
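Pol iota at 10 nM preincubated 15 min with compounds at room temperature; reaction started with fluorescent substrate, 50 nM final. Fluorescence read kinetically at 0 and 10 min; buffer-only wells as negative control.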
POLK inh: DNA polymerase kappa (human) inhibition; Q9UBT6; 0.53% of 400,000 active; purified Pol kappa, fluorescent DNA synthesis assay, 10 min; Potency, µM (doses to about 107 µM), for the others: at the highest dose activity, negative = inhibition, most hits filed as inhibitors; also: % is scaled to controls: 0 for no effect and ±100 for the full control effect
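Pol kappa 10 nM + cpd, 15 min RT; start w/ substrate 50 nM final; fluorescence kinetic read, 0 and 10 min. Neg ctrl: buffer, no enzyme.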
L3MBTL1 inh: L3MBTL1 (human) inhibition; AID 485360; 0.66% of 230,000 active; Potency, µM (series often up to 57.1 µM), for inactives: at the top dose activity, negative = inhibition, most hits filed as inhibitors; Q9Y468; AlphaScreen L3MBTL1–H3K9me1 peptide binding; also: % is scaled to controls: 0 for no effect and ±100 for the full control effect; nearly all actives have a fitted effect of over 60% in size
Target sequence (Q9Y468 whole entry, looked up): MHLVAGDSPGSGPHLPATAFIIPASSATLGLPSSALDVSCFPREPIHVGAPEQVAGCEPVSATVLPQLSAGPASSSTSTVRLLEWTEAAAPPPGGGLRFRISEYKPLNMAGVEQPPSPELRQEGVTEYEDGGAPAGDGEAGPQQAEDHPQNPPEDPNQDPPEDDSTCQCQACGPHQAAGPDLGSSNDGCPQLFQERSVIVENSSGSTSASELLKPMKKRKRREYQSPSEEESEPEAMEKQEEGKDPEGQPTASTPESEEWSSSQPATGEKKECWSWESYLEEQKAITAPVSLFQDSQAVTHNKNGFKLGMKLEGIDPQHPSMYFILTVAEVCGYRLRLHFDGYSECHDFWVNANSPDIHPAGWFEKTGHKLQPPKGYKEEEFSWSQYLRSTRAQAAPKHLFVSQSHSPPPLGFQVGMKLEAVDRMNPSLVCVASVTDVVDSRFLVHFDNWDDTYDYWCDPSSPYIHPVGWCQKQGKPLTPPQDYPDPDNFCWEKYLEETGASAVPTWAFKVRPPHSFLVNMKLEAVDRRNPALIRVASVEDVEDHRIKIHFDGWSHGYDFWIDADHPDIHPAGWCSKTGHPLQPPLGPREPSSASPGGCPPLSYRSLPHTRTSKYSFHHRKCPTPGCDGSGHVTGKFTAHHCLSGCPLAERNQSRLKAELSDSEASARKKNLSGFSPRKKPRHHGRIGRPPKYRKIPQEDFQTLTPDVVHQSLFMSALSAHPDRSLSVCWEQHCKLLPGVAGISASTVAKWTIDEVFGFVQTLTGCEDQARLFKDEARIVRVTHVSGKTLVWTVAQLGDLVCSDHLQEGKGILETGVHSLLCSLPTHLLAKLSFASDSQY
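AlphaScreen assay: L3MBTL1 (50 nM final) was preincubated 30 min at room temperature with biotinylated H3(1-15)K9me1 peptide (75 nM final), then 30 min with library compounds; streptavidin donor and nickel chelate acceptor beads (10 ug/mL final) added, 30 min dark.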
Pol eta inh: DNA polymerase eta (human) inhibition. Q9Y253. recombinant Pol eta, fluorescent DNA replication assay. Potency, µM (titrated, usually from 114 µM), without a hit: at the highest dose activity change, negative = inhibition, most hits filed as inhibitors. 1.2% of 390,000 active; also: % is scaled to controls: 0 for no effect and ±100 for the full control effect
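Pol eta (10 nM) was preincubated with compounds for 15 min at room temperature, after which fluorescent replication substrate (50 nM final) was added to start the reaction. Fluorescence was read kinetically at 0 and 10 min.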
An asterisk follows results filed as active; u = inconclusive; x = no result shown; ! = repeats disagree; [ ] = another dose, or the depositor's remark. This is a sample that favours compounds with a hit; in the whole collection about 2.4% have one here. Calls follow the shape of the dose curve; as a rule, active = well fitted curve in the direction sought with a large enough effect; inconclusive = small, poorly fitted or top-dose-only effect, or another doubt; inactive = no such curve, though single readings can be large; an effect the other way counts as inactive or inconclusive. Potency is read from the fitted curve at half-maximal effect.

SMILES	Pol beta inh	POLI inh	POLK inh	L3MBTL1 inh	Pol eta inh
COc1ccc(N2CCN(C(=O)c3ccc(NC(=O)C4=CSCCO4)cc3)CC2)cc1	-7.4%	35.5µM*	-22.5%	x	-5.6%
CCc1ccc(N=C2NC(=O)/C(=C/c3cc(OC)c(OC)c(OC)c3)S2)cc1	-6.5%	14.1%	3.1%	-3.8%	-10.4%
CN(C)/C=C/C(=O)/C=C/c1cn(-c2ncc(C(F)(F)F)cc2Cl)c2ccccc12	25.1µM*	8.4%	-20.8%	-14.3%	-16.9%
COc1[nH]c(/N=C/c2ccco2)c(C#N)c1C#N	x	70.8µM*	-5.2%	x	x
O=C1C=C(c2ccccc2)CC(c2cccs2)C1n1cnc([N+](=O)[O-])c1 (configuration not stated)	50.1µM*	-19.5%	-15.3%	-0.1%	u
COc1ccc(-c2nc3cnc(Nc4cccc(OC)c4)nc3n(C)c2=O)cc1	x	x	-10.0%[60.1 µM]	x	x
Cc1cc(/C=C2\C(=N)N3N=C(CC(=O)N4CCOCC4)SC3=NC2=O)c(C)n1-c1ccccc1	u	u	-17.9%	x	u
COCCNc1oc(/C=C/c2ccc(F)cc2)nc1C#N	19.5%	6.5%	0.1%	x	x
CC(C)Nc1nnc(SCC(=O)Nc2sccc2C#N)s1	x	u	-34.3%	-12.2%	31.6µM*
CN(C)c1ccc(N=Nc2ccc(S(=O)(=O)O)cc2)cc1	x	0.8%	-16.4%	x	x
COc1ccc(S(=O)(=O)N(CCc2ccccc2)CC(=O)Nc2cc(Cl)ccc2C)cc1	-25.9%	89.1µM*	u	x	-24.2%
CC1=Nc2ccccc2/C1=C(/C)c1c(C)[nH]c2ccccc12	x	-2.6%	-20.4%	x	x
COc1cc2cc(Oc3ccc4ccc(=O)oc4c3)c(=O)oc2cc1OC(=O)/C=C/c1ccccc1	11.1%	-11.5%	-20.8%	x	-2.1%
CCNc1ccc(Br)cc(C(=O)/C=C/c2ccc3c(c2)OCO3)c1=O	20µM*	3.98µM*	u	20µM*	11.2µM*
O=C(Cc1cnn(-c2ccccc2)c1)c1ccc(O)c(O)c1O	u	u	2.51µM*	x	u
Cc1[nH]c2ccccc2c1/C=N/Nc1ccccn1	-23.3%	x	x	u	x
N#Cc1ccc(OCC(=O)Nc2nc(-c3cccnc3)cs2)cc1	x	u	-20.0%	-11.6%	50.1µM*
CCN1CCOC(=O)C1CC(=O)Nc1ccc(Br)cc1 (configuration not stated)	-18.4%	-0.7%	-25.5%	x	-16.8%
O=C(CS(=O)c1ccc(C(F)(F)F)cc1[N+](=O)[O-])Oc1ccccc1 (configuration not stated)	-14.6%	u	-17.9%	x	-1.8%
CC(C)(C)C1CCc2oc3ccc(NS(=O)(=O)c4cc(Cl)ccc4Cl)cc3c2C1 (configuration not stated)	-12.0%	-8.0%	4.5%	x	-19.7%
O=C(Cc1ccc(Br)cc1)NO	x	24.5%	3.4%	x	x
Cc1sc2ncn(CC(=O)N3CCN(c4ccc(F)cc4)CC3)c(=O)c2c1S(=O)(=O)N1CCCCC1	10.3%	15.7%	5.9%	x	-11.2%
C/C(=N\Nc1nc2ccccc2c(=O)n1O)c1ccco1	u	17.8µM*	-23.5%	x	u
O=c1c(-c2ccc(O)cc2)coc2c(C3OC(CO)C(O)C(O)C3O)c(O)ccc12 (configuration not stated)	x	x	-11.6%[60.1 µM]	x	x
CCn1c2ccccc2c2nnc(SCc3ccc(C(=O)OC)o3)nc21	35.5µM*	3.2%	-6.4%	-26.4%	-10.0%
SMILES	Pol beta inh	POLI inh	POLK inh	L3MBTL1 inh	Pol eta inh
O=C(Nc1ccc2nn(-c3ccccc3)nc2c1)c1ccc2c(c1)OCO2	39.8µM*	-8.9%	-31.4%	-8.4%	u
CC(C)Cn1c(SCc2nnc(-c3cccs3)o2)nc(O)cc1=O	-6.2%	25.1µM*	-42.0%	5.9%	u
COc1ccccc1NC(=O)CCSCCC(=O)Nc1ccccc1OC	56.2µM*	-12.3%	-22.7%	-20.6%	u
COc1ccc(C(=O)COC(=O)c2ccc3c(c2)NC(=O)CS3)c(OC)c1	x	39.8µM*	u	-29.6%	u
CC(=O)c1cnc2c(-c3ccc(Cl)cc3)cnn2c1C	10.3%	2.0%	-15.1%	12.5%	2.6%
C=C1[C@H](C)CN[C@H]1CCO	x	-5.3%	-11.0%	x	-7.3%
CCN(c1ccccc1)c1nnc(NC(=O)Nc2cccc(Cl)c2C)s1	-9.2%	74.2%	u	x	-2.5%
C/C(=N/Nc1ccc(C(=O)O)cc1)c1ccc(O)c(O)c1O	22.4µM*	-12.9%	-26.6%	14.1µM*	u
CC(=O)Nc1ccc(/C=C/c2sc3ccccc3[n+]2CCCCI)cc1	x	79.4µM*	44.7µM*	x	x
CN(C)c1ccc(/C=C/c2c(Cl)cnc3ccccc23)cc1	x	2.5%	1.4%	x	x
COc1ccc(CNC(=O)Cn2nc(-c3ccc4c(c3)OCCO4)ccc2=O)cc1	11.9%	63.1µM*	-8.1%	-3.0%	-4.8%
O=C(Nc1nc2c(F)cc(F)cc2s1)C1CC(=O)N(Cc2ccco2)C1 (configuration not stated)	28.2µM*	28.2µM*	u	u	50.1µM*
CCc1ccc(NC(=O)C(=O)NCCc2sc3nc(-c4ccc(OC)cc4)nn3c2C)cc1	-26.8%	-9.0%	2.7%[60.1 µM]	x	3.2%
Cc1cccn2c(=O)c3cc(C(=O)NCCc4ccccc4)c(=N)n(Cc4ccco4)c3nc12	-16.9%	7.94µM*	-35.4%	x	-10.5%
COc1ccc2[nH]c3nc(SCC(=O)Nc4ccc5c(c4)OCO5)nnc3c2c1	22.4µM*	u	-2.6%	x	u
O=C1/C(=C\c2ccccc2)SC(=S)N1CCC(=O)N1CCCCC1CCO (configuration not stated)	31.8%	20.9%	5.5%	x	4.6%
COc1ccc(-c2nc3cc(C(C)C)ccc3o2)cc1NC(=O)c1ccccc1[N+](=O)[O-]	2.6%	-3.3%	-9.2%	x	-21.7%
Cc1ccc(Nc2nc(N)nc(CN3CCCCCC3)n2)cc1	-28.9%	6.5%	-11.9%	u	-7.4%
CC(N)COC(=O)C(CCCCN)NC(=O)Cc1c(-c2ccc3ccccc3c2)[nH]c2c1ccc1ccccc12 (configuration not stated)	x	x	-12.1%[12 µM]	x	x
CCc1cccc(C)c1NC(=O)CN1CCN(Cc2ccccc2Cl)S1(=O)=O	u	16.8%	2.9%	x	-18.3%
O=C(CS(=O)CC(=O)Nc1cnc2ccccc2c1)Nc1ccc(Cl)cc1 (configuration not stated)	50.1µM*	u	-28.8%	x	u
CCN(CC)S(=O)(=O)c1cc(-c2nn(C)c(=O)c3ccccc23)ccc1C	44.7µM*	u	-9.3%	-20.9%	u
O=C(NCCc1c[nH]c2ccccc12)OCCSS(=O)(=O)O	4.8%	25.1µM*	-18.7%	3.1%	-7.4%
CCOc1cc(C2Nc3cccc4cccc(c34)N2)ccc1O	0.9%	u	-8.4%	x	79.4µM*
Cc1ccc(-c2nnn(CC(=O)Nc3ccc4nn(-c5ccccc5)nc4c3)n2)o1	22.4µM*	10.9%	-16.1%	-0.2%	14.8%
CCC1CCCCN1C(=O)Cn1nc([N+](=O)[O-])c(Cl)c1C (configuration not stated)	35.2%	89.1µM*	u	x	89.1µM*
